hgDAF12 agonist: activates the H. glycines DAF-12 receptor ligand-binding domain; HEK293 GAL4-hgDAF12 UAS-luciferase reporter, agonist luminescence; normalized to butyrate control; activation, % at 6.8 µM; 1.8% of 370,000 active;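 active = activation above a cutoff set at the mean of all screened compounds plus 3 SD, cut at about 10% in these data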
DAX1 inh-1: inhibitors of human orphan nuclear receptor DAX1 (NR0B1). P51843. HEK293 Gal4-DAX1 luciferase reporter, luminescence. inhibition, % at 6.75 µM. 0.99% of 340,000 active;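 active = inhibition above the mean over all tested compounds plus 3 SD, cut at about 4.2% in these data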;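 also: inhibition shows as a rise in luminescence from relieved DAX1 repression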
Target sequence (P51843 207-470 limits assumed): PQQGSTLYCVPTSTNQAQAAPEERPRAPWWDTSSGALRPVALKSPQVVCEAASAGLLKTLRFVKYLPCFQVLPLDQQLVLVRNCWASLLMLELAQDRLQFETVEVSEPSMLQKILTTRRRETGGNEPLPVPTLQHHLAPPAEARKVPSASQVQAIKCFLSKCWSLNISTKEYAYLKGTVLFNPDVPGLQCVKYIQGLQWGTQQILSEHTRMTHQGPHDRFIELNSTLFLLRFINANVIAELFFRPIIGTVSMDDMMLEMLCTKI
DAX1 inh-2: DAX1 (NR0B1) inhibition, primary screen; inhibition, % at 6.8 µM; 1.1% of 370,000 active; HEK293T StAR-luciferase reporter, SF-1/DAX-1 repression relief;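 active = inhibition above the mean over all tested compounds plus 3 SD, cut at about 3.6% in these data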;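 also: higher inhibition means more luminescence from relief of DAX-1 repression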
SMARCA2 activ: SMARCA2 function activation, primary screen; MG213 cells, MMTV-luciferase reporter, dexamethasone, overnight; activation, % at 9.1 µM; 1% of 370,000 active; AID 652017; in the data active = activation above about 7.8%
ssDAF-12 act: activates DAF-12 receptor from parasite S. stercoralis; HEK293 ssDAF-12/GRIP1 lit1-tk-luc reporter, luminescence; % of 3 µM dafachronic acid response; activation, % at 6.8 µM; 1% of 370,000 active;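 active = activation above the mean over all tested compounds plus 3 SD, cut at about 0.9% in these data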
hcDAF-12 act: H. contortus DAF-12 activation, primary screen; HEK293 hcDAF-12 lit1-tk-luc reporter, luminescence; 0% DMSO, 100% Δ7-dafachronic acid; activation, % at 6.8 µM; 1.4% of 370,000 active;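 active = activation above the mean of all tested compounds plus 3 SD, cut at about 5.5% in these data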
Numbers stand for hits. Sampled rows, rich in hits. Any-hit rate of the full collection: about 4.8%.

Results for COc1cccc(C2N(c3ccc(Cl)cc3)C(=O)C3CCCN32)c1 (stereo not given) ?
hgDAF12 agonist: inactive; DAX1 inh-1: 6.4; DAX1 inh-2: inactive; SMARCA2 activ: inactive; ssDAF-12 act: inactive; hcDAF-12 act: inactive

What do the screens show for `CCOc1ccccc1N(CC(=O)Nc1ccccc1F)S(=O)(=O)c1ccccc1`?
hgDAF12 agonist: 10.5; DAX1 inh-1: inactive; DAX1 inh-2: inactive; SMARCA2 activ: inactive; ssDAF-12 act: inactive; hcDAF-12 act: inactive

What do the screens show for `COC(=O)[C@]12C[C@H](CC(=O)NCCCCc3ccccc3)C(=O)N(CCc3ccc(OC)c(OC)c3)C1=C[C@H](C(C)(C)C)O[C@@H]2C`?
hgDAF12 agonist: inactive; DAX1 inh-2: inactive; SMARCA2 activ: inactive; ssDAF-12 act: inactive; hcDAF-12 act: inactive

How did COc1ccc(CC(=O)NC2CCSc3ccccc32)c(OC)c1 (stereo not given) do in these assays?
hgDAF12 agonist: inactive; DAX1 inh-1: 7.7; DAX1 inh-2: inactive; SMARCA2 activ: inactive; ssDAF-12 act: inactive; hcDAF-12 act: inactive

Results for N/C(=N\OC(=O)c1cccc(Cl)c1)c1cccnc1 ?
hgDAF12 agonist: 11; DAX1 inh-1: inactive; DAX1 inh-2: inactive; SMARCA2 activ: inactive; ssDAF-12 act: inactive; hcDAF-12 act: inactive

What do the screens show for `CC(=O)c1cccc(NC(=S)NC(=O)c2ccccc2)c1`?
hgDAF12 agonist: 12; DAX1 inh-1: inactive; DAX1 inh-2: inactive; SMARCA2 activ: inactive; ssDAF-12 act: inactive; hcDAF-12 act: inactive

How did COC(=O)[C@]12C[C@H](CC(=O)N3CCN(C(=O)C4CC4)CC3)C(=O)N(Cc3cccc4ccccc34)C1=C[C@H](C1CCCC1)O[C@@H]2C do in these assays?
hgDAF12 agonist: inactive; DAX1 inh-2: inactive; SMARCA2 activ: inactive; ssDAF-12 act: inactive; hcDAF-12 act: inactive

What do the screens show for `Oc1ccc2ccccc2c1C=Nc1ccc(Cl)cn1`?
hgDAF12 agonist: inactive; DAX1 inh-1: inactive; DAX1 inh-2: inactive; SMARCA2 activ: inactive; ssDAF-12 act: 1.3; hcDAF-12 act: inactive

How did CC1NC(=O)c2cc3ccccc3cc2-n2c1nc1ccc(F)cc1c2=O (stereo not given) do in these assays?
hgDAF12 agonist: inactive; DAX1 inh-1: inactive; DAX1 inh-2: inactive; SMARCA2 activ: inactive; ssDAF-12 act: inactive; hcDAF-12 act: 6.2

How did C=CCN(CC#CC1=CCCCC1)CC1CC1 do in these assays?
hgDAF12 agonist: inactive; DAX1 inh-2: inactive; SMARCA2 activ: inactive; ssDAF-12 act: inactive; hcDAF-12 act: inactive

What do the screens show for `COc1ccc(CN2C(=O)CCCC2(C)c2nnnn2-c2c(C)cccc2C)cc1OC` (stereo not given)?
hgDAF12 agonist: inactive; DAX1 inh-2: inactive; SMARCA2 activ: inactive; ssDAF-12 act: inactive; hcDAF-12 act: inactive

What do the screens show for `c1ccc(CNC2CC3CCC2C3)cc1` (stereo not given)?
hgDAF12 agonist: inactive; DAX1 inh-1: inactive; DAX1 inh-2: inactive; SMARCA2 activ: inactive; ssDAF-12 act: 0.9; hcDAF-12 act: inactive

How did CCOc1ccc2nc(NC(=O)/C=C/c3ccc4c(c3)OCO4)sc2c1 do in these assays?
hgDAF12 agonist: inactive; DAX1 inh-1: inactive; DAX1 inh-2: inactive; SMARCA2 activ: inactive; ssDAF-12 act: inactive; hcDAF-12 act: inactive

What do the screens show for `CCN1CCN(Cc2ccc(NC(=O)Nc3ccc(OC)cc3)cc2)CC1`?
hgDAF12 agonist: inactive; DAX1 inh-1: 4.3; DAX1 inh-2: inactive; SMARCA2 activ: inactive; ssDAF-12 act: inactive; hcDAF-12 act: inactive

What do the screens show for `O=C(CSc1nnc(SCc2cccc3ccccc23)s1)N/N=C/c1c[nH]c2ccccc12`?
hgDAF12 agonist: inactive; DAX1 inh-1: inactive; DAX1 inh-2: inactive; SMARCA2 activ: inactive; ssDAF-12 act: 1.4; hcDAF-12 act: inactive

How did COC(=O)C1CN(Cc2cn(Cc3ccc(OC)cc3)nn2)CCS(=O)(=O)N1Cc1ccc(F)cc1 (stereo not given) do in these assays?
hgDAF12 agonist: inactive; DAX1 inh-2: inactive; SMARCA2 activ: inactive; ssDAF-12 act: inactive; hcDAF-12 act: inactive

Results for CCc1ccc(Nc2ncc3c(n2)CC(C)(C)CC3=O)cc1 ?
hgDAF12 agonist: inactive; DAX1 inh-1: 7.1; DAX1 inh-2: inactive; SMARCA2 activ: inactive; ssDAF-12 act: inactive; hcDAF-12 act: inactive

What do the screens show for `CN(CC1CCOCC1)C(=O)CC1C(=O)NCCN1CC1CCCCC1` (stereo not given)?
hgDAF12 agonist: inactive; DAX1 inh-1: 5.7; DAX1 inh-2: inactive; SMARCA2 activ: inactive; ssDAF-12 act: inactive; hcDAF-12 act: inactive

Results for Cc1ccc2occ(/C=N/NC(=O)[C@@H](N)Cc3ccccc3)c(=O)c2c1 ?
hgDAF12 agonist: inactive; DAX1 inh-1: 5.3; DAX1 inh-2: inactive; SMARCA2 activ: inactive; ssDAF-12 act: inactive; hcDAF-12 act: inactive

How did Cc1ccc(S(=O)(=O)N2CCC(=O)N(C(COCc3ccc(Cl)cc3Cl)Cc3ccccc3)CC2)cc1 (stereo not given) do in these assays?
hgDAF12 agonist: inactive; DAX1 inh-1: 5.3; DAX1 inh-2: inactive; SMARCA2 activ: inactive; ssDAF-12 act: inactive; hcDAF-12 act: inactive

What do the screens show for `CC(=O)N1CCc2cc(S(=O)(=O)NCCC(=O)N(C)Cc3ccccc3F)ccc21`?
hgDAF12 agonist: inactive; DAX1 inh-2: inactive; SMARCA2 activ: inactive; ssDAF-12 act: inactive; hcDAF-12 act: inactive

How did O=c1cc(-c2ccccc2)oc2ccccc12 do in these assays?
hgDAF12 agonist: inactive; DAX1 inh-1: 6.0; DAX1 inh-2: inactive; SMARCA2 activ: inactive; ssDAF-12 act: inactive; hcDAF-12 act: inactive

Results for COc1ccc(N=NC2C(=O)N(c3ccccc3)N=C2C)cc1 (stereo not given) ?
hgDAF12 agonist: inactive; DAX1 inh-1: inactive; DAX1 inh-2: inactive; SMARCA2 activ: inactive; ssDAF-12 act: inactive; hcDAF-12 act: inactive

How did COC(=O)C[C@@H]1C[C@@H]2c3cc(NS(=O)(=O)c4ccccc4)ccc3O[C@@H]2[C@@H](CO)O1 do in these assays?
hgDAF12 agonist: 12.8; DAX1 inh-1: inactive; DAX1 inh-2: inactive; SMARCA2 activ: inactive; ssDAF-12 act: inactive; hcDAF-12 act: inactive

What do the screens show for `Cc1cc(CN2CCCC(N3CCc4ccccc4C3)C2)cc(C)c1O` (stereo not given)?
hgDAF12 agonist: 10.8; DAX1 inh-1: inactive; DAX1 inh-2: inactive; SMARCA2 activ: inactive; ssDAF-12 act: inactive; hcDAF-12 act: inactive

Results for COc1ccc2cc3cc(C(=O)Nc4cc(OC)c(OC)c(OC)c4)oc3nc2c1 ?
hgDAF12 agonist: inactive; DAX1 inh-1: inactive; DAX1 inh-2: inactive; SMARCA2 activ: inactive; ssDAF-12 act: inactive; hcDAF-12 act: inactive

How did CC(C)c1cc(C(=O)NCCc2ccccc2)no1 do in these assays?
hgDAF12 agonist: inactive; DAX1 inh-1: 7.4; DAX1 inh-2: inactive; SMARCA2 activ: inactive; ssDAF-12 act: inactive; hcDAF-12 act: inactive

What do the screens show for `NNC(=O)Cn1nnc(-c2ccc(C(F)(F)F)cc2)n1`?
hgDAF12 agonist: inactive; DAX1 inh-2: inactive; SMARCA2 activ: inactive; ssDAF-12 act: 0.9; hcDAF-12 act: inactive

Results for CC(=O)c1cc(-c2cccc(CO)c2)c(=O)n2c1CCC2 ?
hgDAF12 agonist: inactive; DAX1 inh-2: inactive; SMARCA2 activ: inactive; ssDAF-12 act: inactive; hcDAF-12 act: inactive

What do the screens show for `CC(=O)N1CCc2cc(Br)c(S(=O)(=O)NCc3ccc(Cl)cc3)cc21`?
hgDAF12 agonist: inactive; DAX1 inh-2: inactive; SMARCA2 activ: inactive; ssDAF-12 act: inactive; hcDAF-12 act: inactive

Results for COC(=O)[C@]12C[C@H](CC(=O)NCc3ccc(OC)c(OC)c3)C(=O)N(Cc3ccccc3)C1=C[C@H](C(C)(C)C)O[C@@H]2C ?
hgDAF12 agonist: inactive; DAX1 inh-2: inactive; SMARCA2 activ: inactive; ssDAF-12 act: inactive; hcDAF-12 act: inactive

What do the screens show for `CC(C)C[C@H]1COc2cc(N3CCSCC3)ccc2S(=O)(=O)N1C`?
hgDAF12 agonist: inactive; DAX1 inh-2: inactive; SMARCA2 activ: inactive; ssDAF-12 act: inactive; hcDAF-12 act: inactive

Screens deposited in PubChem BioAssay by The Scripps Research Institute Molecular Screening Center.
